PubChem BioAssay AID1852 (Sanford-Burnham Center for Chemical Genomics, 2009)
The campaign covered roughly 2,500 compounds. About 1,100 (44%) were called active.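 The calls were made as follows: active = inhibition above 50% at 4 µM in the single-point screen; inactive = inhibition of 50% or less.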 So high a share suggests a set chosen from earlier hits. The list shows a part of the results.

Experiment: blockers of TNF-a NF-kB luciferase induction – cell-based, HEK293T NF-kB-Luc, luminescence, selectivity assay for NOD1/NOD2 signaling inhibitor project, primary screen (AID 1852)
Conditions: TNF-a induced, 14 h, at 4 µM, stronger effect = higher value
With `COc1cc(OC)c(OC)cc1/C=C1\CCC/C(=C\c2cc(OC)c(OC)cc2OC)C1=O` the inhibition was 41.8% (inactive).
In the case of `Cc1ccc(NC(=O)c2ccccc2NS(=O)(=O)c2ccc(F)cc2)cc1S(=O)(=O)N1CCCCC1`, the inhibition is reported as 81.2% (active).
With `COc1ccc(-n2nnnc2S(=O)(=O)CC(=O)N2CCCCC2)cc1` the inhibition was 102% (active).
With `O=C(NNC(=O)c1ccccc1OCc1ccc(F)cc1)c1ccccc1O` the inhibition was 51.1% (active).
In the case of `CCOc1cc(/C=C2\CN(CC)C/C(=C\c3ccc(O)c(OCC)c3)C2=O)ccc1O`, the inhibition is reported as 96.7% (active).
For `CC(C)C1Nc2c(O)cc(Cl)c([N+](=O)[O-])c2C2C=CCC21` (stereo not given), the inhibition was 74.1% (active).
In the case of `Cc1cccc(Nc2nc(N)nc(CCl)n2)c1`, the inhibition is reported as 25.3% (inactive).
With `Cn1c(=O)c(C#N)c(-c2ccc(F)cc2)c2cc(C(=O)c3cc(Cl)cc(Cl)c3O)cnc21` the inhibition was 95.8% (active).
In the case of `C=CCn1c(O)c(N=NC(=S)Nc2ccccc2F)c2ccccc21`, the inhibition is reported as 100% (active).
In the case of `Cc1cc(C)c(C#N)c(SCc2nnc(-c3ccccc3)o2)n1`, the inhibition is reported as 0% (inactive).
In the case of `CCc1oc2ccccc2c1C(=O)c1cc(Br)c(O)c(Br)c1`, the inhibition is reported as 71.9% (active).
With `O=C(N/N=C/c1ccc([N+](=O)[O-])o1)c1cc2ccccc2o1` the inhibition was 52.9% (active).
For `Cc1cc(-c2n[nH]c(=S)n2/N=C/C(Br)=C/c2ccccc2)n[nH]1`, the inhibition was 23.7% (inactive).
With `O=C(COc1ccc2ccccc2c1)Nc1ccc(Br)cc1C(=O)O` the inhibition was -2.8% (inactive).
With `O=C(Nc1ccccc1C(=O)Nc1nnc(C(F)(F)F)s1)c1ccccc1Cl` the inhibition was 86.7% (active).
For `CCCCC(=O)/C=C/n1c(=S)oc2ccccc21`, the inhibition was -6.6% (inactive).
For `CC(C)(C)c1ccc(-n2ncc3c2CCCC3NC(=O)C2(C(N)=O)CC2)cc1` (stereo not given), the inhibition was 61.3% (active).
With `Cc1ccc(C)c(OCC(=O)Nc2nc3ccc([N+](=O)[O-])cc3s2)c1C` the inhibition was 43.5% (inactive).
For `Cc1cccc(-n2c(SCC(=O)N3CCC(C(=O)O)CC3)nc3ccccc3c2=O)c1C`, the inhibition was 74.3% (active).
For `CCCCCCCCn1c2c(c(=N)c3ccccc31)CCC2`, the inhibition was 74.7% (active).
With `O=C(Nc1ccc(Oc2cccc(C(F)(F)F)c2)nc1)c1cccs1` the inhibition was 49.2% (inactive).
In the case of `Cc1cccc(-n2[nH]c3c4c(ccc3c2=O)C(=O)c2ccccc2C4=O)c1`, the inhibition is reported as 37.6% (inactive).
For `Cc1ccc(-c2nc(NC(=O)c3nn(C)cc3[N+](=O)[O-])sc2C)cc1`, the inhibition was 39.6% (inactive).
In the case of `Cc1ccc(C)c(N2CCN(C(=S)Nc3ccc4nc(N5CCOCC5)cc(C)c4c3)CC2)c1`, the inhibition is reported as 45.9% (inactive).
With `CCOc1ccc2[nH]c3c(NCCc4ccc(OC)c(OC)c4)ncnc3c2c1` the inhibition was 39.1% (inactive).
For `COc1ccc(-c2nc(NC(C)=O)sc2-c2ccccc2)cc1`, the inhibition was 58.1% (active).
In the case of `O=c1nc(/C=C/c2cc([N+](=O)[O-])ccc2Cl)cc(C(F)(F)F)[nH]1`, the inhibition is reported as -16.6% (inactive).
For `CCN1C(=O)/C(=C/c2nc3ccccc3c(=O)n2-c2ccccc2)c2ccccc21`, the inhibition was 40.6% (inactive).
For `Cc1cc(Br)ccc1SCC(=O)OC/C(O)=C(\C#N)c1nc2ccccc2[nH]1`, the inhibition was 106% (active).
With `S=C(Nc1ccc(Cl)c(Cl)c1)NC1CCCCC1` the inhibition was 44.7% (inactive).
For `COC(=O)c1ccc2c(c1)C(C)(C)C(/C=C/c1ccc(O)cc1)=[N+]2C`, the inhibition was 60.8% (active).
With `Cc1cccc(-n2c(SC(C)C(=O)O)nc3sc4c(c3c2=O)CCCC4)c1` (stereo not given) the inhibition was 45.4% (inactive).
For `Cc1ccc(Nc2nc(N)nc(CCl)n2)c(C)c1`, the inhibition was 25.1% (inactive).
With `COC(=O)c1ccc(NC(=O)c2ccccc2NS(=O)(=O)c2ccccc2)cc1` the inhibition was 32.6% (inactive).
In the case of `O=C(Nc1ccncc1)c1c(F)cccc1F`, the inhibition is reported as 59.3% (active).
For `Cc1cc(F)ccc1S(=O)(=O)Nc1ccccc1C(=O)Nc1ccccc1-c1nc2ccccc2[nH]1`, the inhibition was 1.4% (inactive).
With `COc1ccc(CNS(=O)(=O)c2ccc3c(c2)CC(C)N3C(=O)C2CC2)cc1` (stereo not given) the inhibition was 30% (inactive).
In the case of `COc1ccc(-c2cc(=O)oc3cc(OCC(=O)Nc4ccc(CCO)cc4)ccc23)cc1`, the inhibition is reported as 38.3% (inactive).
With `O=C(NC1CCCCC1)N1CCN(c2nc(-c3ccccc3)cs2)CC1` the inhibition was 48.4% (inactive).
For `Cc1[nH]nc2ncc(C(=O)c3ccccc3O)cc12`, the inhibition was 67.9% (active).
In the case of `CCc1ccc(NC(=O)C2CCN(S(=O)(=O)c3ccc4c(c3)CC(C)N4C(C)=O)CC2)cc1` (stereo not given), the inhibition is reported as 70% (active).
For `O=C(NN=C1c2ccccc2-c2ccccc21)c1cccc(Br)c1`, the inhibition was 21.6% (inactive).
With `CCCCCn1c(SCCc2ccccc2)nc2c1c(=O)[nH]c(=O)n2C` the inhibition was 31.3% (inactive).
For `CN(C)S(=O)(=O)c1cc(NC(=O)CSc2nn(-c3ccc(Cl)cc3)c(=S)s2)ccc1Cl`, the inhibition was -20.5% (inactive).
For `NC(=O)c1ccc(N2CCN(S(=O)(=O)c3ccccc3)CC2)c([N+](=O)[O-])c1`, the inhibition was 5.1% (inactive).
For `Cc1cc(C(=O)NC2CCCc3c2cnn3-c2ccc(C(C)(C)C)cc2)nn1C` (stereo not given), the inhibition was 68.8% (active).
For `CCCc1cc(NC(=O)CCl)n(-c2ccccc2)n1`, the inhibition was 40.2% (inactive).
With `O=C(c1ccc(S(=O)(=O)c2cccc(Cl)c2)c([N+](=O)[O-])c1)N1CCN(c2ccccn2)CC1` the inhibition was 35.5% (inactive).
With `COc1ccc(C(=O)/C=C/C(=O)N(CC(=O)NC2CCCCC2)Cc2ccccc2OC)c(O)c1` the inhibition was 33.1% (inactive).
With `CC(C)CC[n+]1ccccc1/C=C/c1ccc(N(C)C)cc1` the inhibition was 74.3% (active).
For `COc1ccc(-n2ncc(Cl)c(Cl)c2=O)cc1`, the inhibition was 78.2% (active).
In the case of `Cc1cccc(C(=O)Nc2scc(CC(C)C)c2C(=O)O)c1`, the inhibition is reported as -33.5% (inactive).
With `Cc1ccc(-c2nc(NC(=O)c3nn(C)cc3[N+](=O)[O-])sc2C)cc1C` the inhibition was 33.4% (inactive).
With `Cc1nc2c(Br)cc(Br)cc2cc1O` the inhibition was 8.1% (inactive).
In the case of `O=C(CCl)c1cc2c3c(c1)CC(=O)N3CCC2`, the inhibition is reported as 90.7% (active).
For `O=S(=O)(Nc1ccc(O)c2ccccc12)c1ccc(Br)cc1`, the inhibition was 101% (active).
In the case of `O=C(NCc1cccnc1)/C(=C\c1ccc(-c2ccc(Cl)c(Cl)c2)o1)S(=O)(=O)c1ccccc1`, the inhibition is reported as 109% (active).
In the case of `COC(CN(C(=O)CCl)C(C(=O)NC1CCCCC1)c1ccccc1C)OC` (stereo not given), the inhibition is reported as 63.2% (active).
For `COc1cccc(NC(=O)Nc2cccc(C(=O)O)c2)c1`, the inhibition was 65.7% (active).
In the case of `Brc1ccc2ncnc(NCc3cccnc3)c2c1`, the inhibition is reported as 65.2% (active).
For `Nc1[nH]n2c(=O)cc(-c3ccccc3)nc2c1N=Nc1ccccc1`, the inhibition was 64.7% (active).
With `CC(C)(C)C(=O)/C(=C/c1ccc(Cl)cc1)n1cncn1` the inhibition was 73.3% (active).
For `CCn1c(NC(=O)/C=C/c2ccc(F)cc2)nc2ccccc21`, the inhibition was 0% (inactive).
With `CCCCCCCCCn1c2c(c(=N)c3c1CCC3)CCC2` the inhibition was 74.8% (active).
In the case of `O=C(COc1ccc(Br)cc1Cl)NC(=S)N1CCc2ccccc21`, the inhibition is reported as 104% (active).
In the case of `COc1ccc(OC)c(S(=O)(=O)Nc2ccc(O)c3ccccc23)c1`, the inhibition is reported as 62.6% (active).
With `Nc1[nH]n2c(=O)cc(-c3ccccc3)nc2c1N=Nc1ccc2c(c1)OCO2` the inhibition was 50.6% (active).
In the case of `Fc1cc(F)c2nc(Nc3nc4c(F)cccc4s3)sc2c1`, the inhibition is reported as -17.5% (inactive).
For `COc1cc(NC(=O)c2cccs2)c(C(=O)OCC(=O)c2cc(C)n(-c3ccccc3)c2C)cc1OC`, the inhibition was 41.1% (inactive).
In the case of `O=C(Nc1ccc(N2CCN(C(=O)c3ccco3)CC2)c(Cl)c1)c1cc2ccccc2o1`, the inhibition is reported as 99.1% (active).
For `COc1ccc(CN(C)C(=O)c2cc(-c3ccc(C)cc3C)nc3ccccc23)c(OC)c1OC`, the inhibition was -3.9% (inactive).
In the case of `CC1CCCCC1NC(=O)NC(=O)CCl` (stereo not given), the inhibition is reported as 68.1% (active).
For `Cc1ccc(NC(=S)NC(=O)c2ccc(F)cc2)cc1S(=O)(=O)Nc1cccc(Cl)c1`, the inhibition was 32.5% (inactive).
With `CCOc1ccc(-c2nnc(NC(=O)c3ccc(OCC(C)C)c(OC)c3)o2)cc1` the inhibition was 105% (active).
For `O=C(Nc1ccc(F)cc1)c1nc(S(=O)(=O)Cc2ccccc2)ncc1Cl`, the inhibition was 60.6% (active).
With `COc1ccc2nc(N3CCCCC3)c(/C=C3\SC(=S)NC3=O)cc2c1` the inhibition was 43.6% (inactive).
In the case of `OCCCNc1nccc(-c2cc(Nc3cccc(Cl)c3)ncn2)n1`, the inhibition is reported as 98.2% (active).
With `O=c1c2c(nc3c(-c4ccc(Cl)cc4)c[nH]n13)CCCC2` the inhibition was 75.3% (active).
With `Cc1ccc(S(=O)(=O)c2cc3ccccc3oc2=O)cc1` the inhibition was 29.7% (inactive).
In the case of `CCN(CC)S(=O)(=O)c1cccc(C(=O)Nc2nc3cc4c(cc3s2)OCCO4)c1`, the inhibition is reported as 22% (inactive).
In the case of `Cc1nc2ccccc2c(C)c1C(=O)c1ccc(F)cc1`, the inhibition is reported as 66% (active).
With `COc1cccc(CN(C)C(=O)c2cc(COc3ccc4ncccc4c3)on2)c1` the inhibition was 56.4% (active).
With `CCc1ccc(-c2cc(C)no2)cc1S(=O)(=O)NCCCN1CCN(c2ccccc2)CC1` the inhibition was 28.3% (inactive).
In the case of `O=C(Nc1cccc(C(=O)O)c1)Nc1ccccc1Cl`, the inhibition is reported as -17.8% (inactive).
With `COc1ccc(CCNc2ncnc3cc(OC)c(OC)cc23)cc1OC` the inhibition was 54.8% (active).
With `O=C(Nc1nc(-c2ccccc2)cs1)c1ccc2c(=O)n3c(nc2c1)CCCCC3` the inhibition was 106% (active).
For `COc1ccc(CCNC(=O)c2ccc3c(c2)N(Cc2ccccc2)CCS3)cc1OC`, the inhibition was -41.1% (inactive).
With `COc1ccccc1CN(Cc1nc2ccccc2c(=O)[nH]1)S(=O)(=O)c1ccc2ccccc2c1` the inhibition was 92.1% (active).
In the case of `O=C(Nc1ccc([N+](=O)[O-])cc1)Nc1nc(-c2ccc(Cl)s2)cs1`, the inhibition is reported as 42.8% (inactive).
In the case of `COc1ccc(C(C(=O)NC2CCCCC2)N(C(=O)CCl)c2ccc(Cl)cc2)cc1` (stereo not given), the inhibition is reported as 20.4% (inactive).
In the case of `O=C(C1CCC(CNS(=O)(=O)c2cccs2)CC1)N1CCN(c2ccc(Cl)cc2)CC1` (stereo not given), the inhibition is reported as 67.1% (active).
For `COc1ccc(NC(=O)C2CCN(c3ncnc4c3nc3n4CCCCC3)CC2)cc1Cl`, the inhibition was 43.2% (inactive).
In the case of `O=C(c1cc2nc(-c3ccc(F)cc3)cc(C(F)(F)F)n2n1)N1CCCCC1c1cccnc1` (stereo not given), the inhibition is reported as 34.3% (inactive).
In the case of `Cc1ccc(NS(=O)(=O)c2ccc(C(=O)N3CCN(c4ncccn4)CC3)cc2)cc1`, the inhibition is reported as 61.5% (active).
For `Cc1ccc(OCC(=O)c2cc(C)n(Cc3ccco3)c2C)c([N+](=O)[O-])n1`, the inhibition was 65.1% (active).
